Assay outcomes as filed in PubChem.
Compounds with a hit are over-represented: about 1.3% of the library has one in this group of screens.
TSHR antagonist: Antagonists of the Thyroid Stimulating Hormone Receptor: HTS campaign | Thyrotropin receptor (Homo sapiens), P16473 | TSHR-expressing cells, TSH-stimulated cAMP HTRF, 2 h; stronger effect = lower value | activity change, negative = inhibition, % at 11.5 µM | 330,000 compounds, 0.2% hits | AID 504810, 2011;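 active = activity change below a set negative limit, meaning inhibition stronger than a set level, cut at about -70% in these data; inconclusive = activity change between two set negative limits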; note: % is set by controls: 0 for no effect and ±100 for the full control effect
Target sequence (P16473 whole entry, looked up): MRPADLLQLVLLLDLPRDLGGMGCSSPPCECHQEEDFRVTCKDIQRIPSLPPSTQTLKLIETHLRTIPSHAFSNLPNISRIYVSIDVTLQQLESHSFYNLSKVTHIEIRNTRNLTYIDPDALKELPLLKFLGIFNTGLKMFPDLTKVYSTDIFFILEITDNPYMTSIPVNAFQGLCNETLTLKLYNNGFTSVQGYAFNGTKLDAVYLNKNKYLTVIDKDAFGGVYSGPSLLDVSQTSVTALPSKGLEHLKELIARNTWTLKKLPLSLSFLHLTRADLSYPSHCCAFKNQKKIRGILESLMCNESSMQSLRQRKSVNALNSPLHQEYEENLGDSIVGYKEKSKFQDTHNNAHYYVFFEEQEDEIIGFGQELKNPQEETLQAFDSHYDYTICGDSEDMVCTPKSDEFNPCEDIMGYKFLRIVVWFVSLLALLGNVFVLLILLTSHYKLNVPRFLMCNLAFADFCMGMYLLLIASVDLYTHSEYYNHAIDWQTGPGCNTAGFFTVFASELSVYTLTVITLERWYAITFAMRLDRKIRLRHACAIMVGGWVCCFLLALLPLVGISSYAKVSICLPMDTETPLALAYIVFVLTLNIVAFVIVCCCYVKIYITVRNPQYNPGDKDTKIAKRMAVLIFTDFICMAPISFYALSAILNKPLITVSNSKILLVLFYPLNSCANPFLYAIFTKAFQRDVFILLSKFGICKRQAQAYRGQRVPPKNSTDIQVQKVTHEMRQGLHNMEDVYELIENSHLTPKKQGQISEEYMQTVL
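Competitive HTRF cAMP read-out (cryptate anti-cAMP antibody, cAMP-d2; 30 min, room temperature) in freshly harvested TSHR cells. Compounds added before TSH at EC80 (4nM final), followed by 2 hours' incubation at 37 deg C.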
gsp ag: qHTS for Agonist of gsp, the Etiologic Mutation Responsible for Fibrous Dysplasia/McCune-Albright Syndrome: qHTS. gsp mutant cells, cAMP HTRF, 30 min. Potency, µM (doses to about 76.9 µM), inactives show top-dose activation (cAMP increase), hits mostly activators. 340,000 compounds, 0.13% hits. AID 624287, 2012; active = well fitted activation curve with a large enough effect; inconclusive = small, poorly fitted or top-dose-only effect, or another doubt; inactive = no such curve, though single readings can be large or run the other way; cell line not stated here;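 note: phosphodiesterase inhibitor Ro 20-1724 added with compounds to block cAMP breakdown; potency is the fitted concentration of half-maximal effect; nearly all actives have a fitted effect of over 60% in size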
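Cells stably selected in G418 were plated at 2000/well, grown 16-24 hr, then given compounds in DMSO with the PDE inhibitor […] (300 uM solution added) for 30 min at 37C; cAMP was read by HTRF.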
pAkt inh: HTS Assay for Inhibitors of Akt Phophorylation: Primary Screen. activity change, % for hits at 50 µM. Neuro2A IGF-stimulated pAkt S473 HTRF, 20 min; stronger effect = lower value. 360,000 compounds, 0.32% hits; in the data active = activity change below about -80%; inconclusive = mostly about -51% to -80%; note: % is set by controls: 0 for no effect and ±100 for the full control effect
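Neuro2A cells in DMEM with 0.5% FBS, overnight at 37 deg C, given compound at single 50 µM final, then IGF (6 nM final) for 20 min at 37 deg C. Lysed; phospho-Akt Ser473 by HTRF after 24 h, 665/615 ratio.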
RXFP1 agonist: qHTS Assay for Agonists of the Relaxin Receptor RXFP1; Relaxin receptor 1 (Homo sapiens), Q9HBX9; HEK293T-RXFP1 cAMP TR-FRET, 30 min; response scale: percent of porcine relaxin response, buffer zero; Potency, µM (series often up to 57.5 µM), without a hit: top-dose activation, actives largely listed as activators; 370,000 compounds, 0.3% hits; active = well fitted activation curve with a large enough effect; inconclusive = small, poorly fitted or top-dose-only effect; note: potency is the fitted concentration of half-maximal effect; % is set by controls: 0 for no effect and ±100 for the full control effect; nearly all actives have a fitted effect of over 60% in size
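HEK293T cells stably expressing RXFP1 were pretreated with the PDE4 inhibitor Ro 20174, exposed to compounds for 30 min at 37C, lysed, and cAMP was read by TR-FRET. Data normalized to buffer (basal) and 29 nM porcine relaxin (100%).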
RXFP1 antagonist: qHTS Assay for Antagonists of the Relaxin Receptor RXFP1 | Relaxin receptor 1 (Homo sapiens), Q9HBX9 | HEK293-RXFP1, relaxin-stimulated cAMP HTRF, 30 min; stronger effect = lower value | activity change, negative = inhibition, % at 57.5 µM | 350,000 compounds, 0.59% hits;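 active = activity change of -60% or lower, but not beyond a set lower limit; inconclusive = change between -60% and -40%, or beyond the set limit; inactive = change above -40%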; note: % is set by controls: 0 for no effect and ±100 for the full control effect
gsp antag: qHTS for Antagonists of gsp, the Etiologic Mutation Responsible for Fibrous Dysplasia/McCune-Albright Syndrome: qHTS; gsp-mutant cells, cAMP HTRF, 30 min; Potency, µM (highest dose often 76.9 µM), without a hit: top-dose activity change, negative = inhibition, usual class: inhibitors; 340,000 compounds, 0.4% hits; calls by dose curve; cell line not stated here;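 note: intracellular cAMP measured with PDE inhibitor Ro 20-1724 present during compound exposure; potency is the fitted concentration of half-maximal effect; % is set by controls: 0 for no effect and ±100 for the full control effect; nearly all actives have a fitted effect of over 65% in size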
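Cells in G418 medium, seeded 16-24 h, 37C; buffer exchange to DPBS + 1 mM CaCl2, 0.5 mM MgCl2, 0.05% BSA; cpds in DMSO + […] (300 uM stock), 30 min 37C; HTRF cAMP detection.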
Numbers without * were called inactive; [ ] = remark or other dose.

Screening CN1CCN(c2nc3c(c(=O)n(C)c(=O)n3C)n2Cc2cccc3ccccc23)CC1 returned TSHR antagonist 13, gsp ag 25µM*, pAkt inh inactive, RXFP1 agonist 0%, RXFP1 antagonist -20 and gsp antag 3%.
Screening O=C(c1cccc(NS(=O)(=O)c2ccccc2)c1)N1CCCC1 returned TSHR antagonist 7, gsp ag -32%, pAkt inh inactive, RXFP1 agonist 2%, RXFP1 antagonist 0 and gsp antag 1%.
For O=c1cc(-c2c(O)c3ccccc3n(Cc3ccccc3)c2=O)[nH][nH]1 the results were TSHR antagonist -11, gsp ag 0%[15.4 µM], pAkt inh inactive, RXFP1 agonist 1%, RXFP1 antagonist -84* and gsp antag -16%.
For CC(NC(=O)c1cc(S(=O)(=O)N(C)C)ccc1N1CCCC1)C1CC2CCC1C2 (stereo unspecified) the results were TSHR antagonist -6, gsp ag 8%[15.4 µM], pAkt inh inactive, RXFP1 agonist 2%, RXFP1 antagonist -2 and gsp antag -28%.
Screening S=c1[nH]nc(-c2ccccc2)o1 returned TSHR antagonist 63, gsp ag inconclusive, pAkt inh inactive, RXFP1 agonist inconclusive, RXFP1 antagonist 3 and gsp antag 0%.
`Cn1c(=O)c(C(=O)NNC(=O)c2ccccc2Cl)c(O)c2ccccc21` gave TSHR antagonist -8, gsp ag -25%, pAkt inh inactive, RXFP1 agonist 2%, RXFP1 antagonist -66* and gsp antag -17%.
O=C(N/N=C/c1cc(Cl)c(O)c(Cl)c1)c1cc2c(ccc3ccccc32)o1 was read as TSHR antagonist -21, gsp ag inconclusive, pAkt inh inactive, RXFP1 agonist 0%, RXFP1 antagonist -81* and gsp antag 32µM*.
Cc1ccc(N(Cc2cccs2)C(=O)C(C)Oc2ccc(Cl)c(C)c2)cc1 (stereo unspecified) was read as RXFP1 agonist -2% and RXFP1 antagonist -100*.
Screening COc1ccc(CCNC(=O)c2nnn(CC(=O)Nc3ccc(C)cc3C)c2N)cc1OC returned TSHR antagonist -82*, gsp ag 30%, pAkt inh inactive, RXFP1 agonist 1%, RXFP1 antagonist -6 and gsp antag 22%.
For CC(=O)CSc1nc(-c2cccs2)c(C#N)c(=O)[nH]1 the results were TSHR antagonist 6, gsp ag inconclusive, pAkt inh inactive, RXFP1 agonist 14µM*, RXFP1 antagonist 22 and gsp antag -2%.
For S=c1[nH]cc(Oc2ccc(Cl)cc2Cl)c(=S)[nH]1 the results were gsp ag 20µM*, pAkt inh inactive, RXFP1 antagonist 23 and gsp antag -4%.
`Cc1ccc(NC(=O)CN2C(=O)NC3(CCCCC3)C2=O)cc1S(=O)(=O)N1CCOCC1` gave TSHR antagonist -7, gsp ag -24%, pAkt inh inactive, RXFP1 antagonist -4 and gsp antag 6%.
CC(OC(=O)c1ccco1)C(=O)Nc1nc(-c2ccccc2)cs1 (stereo unspecified) was read as TSHR antagonist 15, gsp ag 2%, pAkt inh inactive, RXFP1 antagonist -6 and gsp antag -15%.
For COc1cc(NS(=O)(=O)c2ccc(NC(=O)c3cccs3)cc2)nc(OC)n1 the results were TSHR antagonist -7, gsp ag 19%[15.4 µM], pAkt inh inactive, RXFP1 agonist 0%, RXFP1 antagonist 0 and gsp antag 22µM*.
Screening Cc1ccc(Sc2c(C=O)c3ccccc3n2C)cc1 returned TSHR antagonist -9, gsp ag 18µM*, pAkt inh inactive, RXFP1 agonist 12%, RXFP1 antagonist 14 and gsp antag -4%.
Screening COc1cc(NC(=O)CC[C@H]2O[C@@H](n3cnc4c(NC(=O)c5ccccc5)ncnc43)[C@H](O)[C@@H]2O)cc(OC)c1OC returned pAkt inh inactive.
O=C(C1CC1)N1CCc2cc(Br)cc(S(=O)(=O)NC3CCCCC3)c21 was read as TSHR antagonist 8, gsp ag 11%, pAkt inh -119%*, RXFP1 agonist 1%, RXFP1 antagonist -12 and gsp antag -16%.
For O=c1c(/C=N\NS(=O)(=O)c2ccccc2)coc2ccc(Cl)cc12 the results were TSHR antagonist 3, gsp ag -55%, pAkt inh inactive, RXFP1 agonist -1%, RXFP1 antagonist -5 and gsp antag -2%.
`Oc1c(C=Nc2ccccc2)sc2ccccc12` gave TSHR antagonist 7, gsp ag 5%, pAkt inh inactive, RXFP1 agonist 4%, RXFP1 antagonist -70* and gsp antag -25%.
For CCc1ccc(OCC(=O)Nc2ccc(-c3nc4ccccc4o3)c(O)c2)cc1 the results were TSHR antagonist 19, gsp ag -1%, pAkt inh -102%*, RXFP1 agonist 30%, RXFP1 antagonist -8 and gsp antag -3%.
For CC(C)c1ccc(NC(=O)CCNS(=O)(=O)c2ccc3[nH]c(=O)oc3c2)cc1 the results were TSHR antagonist 6, gsp ag inconclusive, pAkt inh inactive, RXFP1 agonist 1%, RXFP1 antagonist 18 and gsp antag 4%.
`O=C(NN1CC(C(=O)OCc2ccc(Br)cc2)CC1=O)c1ccccc1` (stereo unspecified) gave TSHR antagonist 0, gsp ag 28%, pAkt inh inactive, RXFP1 agonist 0%, RXFP1 antagonist -6 and gsp antag 13%.
COc1cccc(CN(C)CC(=O)Nc2ccccc2C(=O)NC2CC2)c1 was read as TSHR antagonist 0, gsp ag -11%, pAkt inh inactive, RXFP1 agonist 0%, RXFP1 antagonist 4 and gsp antag 8%.
`COc1ccccc1CNC(=O)COC(=O)c1cccc(S(=O)(=O)N2CCCCC2)c1` gave TSHR antagonist 2, gsp ag -3%[15.4 µM], pAkt inh inactive, RXFP1 agonist 2%, RXFP1 antagonist -11 and gsp antag 2%.
